Values joined by “and” are separate entries in the source; they are usually repeats but may differ in a detail not shown here. Equal entries are not always repeated. The campaign covered roughly 1,300 compounds. About 10 (0.8%) were called active. How the calls were made is not given here. The list comes from a sample in which actives are over-represented; it also holds similar structures and randomly drawn compounds.

Data on 91 molecules can be found in PubChem BioAssay AID547 (Emory University Molecular Libraries Screening Center, 2006).

This assay addresses Chaperone protein DnaK (Escherichia coli (strain K12)) (UniProt P0A6Y8). Description: E. coli DnaK chaperone inhibitors, primary screen, luminescence, E. coli K12 (AID 547).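 Further: tested at 10 µM.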 The conditions noted are these: DnaK chaperone assay, luminescence read-out; active compounds read low.
For `O=C1N=C(O)CN1/N=C/c1ccc(-c2ccc([N+](=O)[O-])cc2)o1`, the luminescence was 3e+06 cps (inactive).
As for `CCCCCCCCCCC/C=C\C(C)(C)/C=C\CCCC(=O)O`, the luminescence was 2.3e+06 cps (inactive).
`C=CC[C@H](N)C(=O)O`: the luminescence is 2.5e+06 cps (inactive).
For the molecule `CCn1c(=O)c2[nH]c(-c3ccccc3)nc2n(CC)c1=O`, the luminescence is 2.8e+06 cps (inactive).
With `NC(N)=NCCSSCCN=C(N)N`, the luminescence is 3e+06 cps (inactive).
Next, `CC1(C)CCC=[N+]1[O-]`: 2.6e+06 cps (inactive); `N=S(=O)(O)Cc1noc2ccccc12`: 2.1e+06 cps (inactive); `O=C(O)CC1CCCc2ccccc2C1O` (stereo unspecified): 2.7e+06 cps (inactive).
For `CNC(=O)[C@H]1O[C@@H](n2cnc3c(N)ncnc32)C(O)[C@H]1O` (stereo partly specified), the luminescence was 2.5e+06 cps (inactive).
On to `N#CC(Cc1ccc(O)c(O)c1)C(=O)N1CCc2ccccc21` (stereo unspecified), for which the luminescence is 2.2e+06 cps (inactive).
Consider `COc1[nH]c2ccc(F)cc2c1C(=O)OCC1CCN(CCNS(C)(=O)=O)CC1`, for which the luminescence was 3e+06 cps (inactive).
Regarding `NCCS`, the luminescence was 2.4e+06 cps (inactive).
`O=c1cc(-c2ccccc2)[nH]c2nc(Cl)ccc12`: the luminescence was 2.7e+06 cps (inactive).
`CCCCOC(=O)NS(=O)(=O)c1sc(CC(C)C)cc1-c1ccc(Cn2c(CC)nc3c(C)cc(C)nc32)cc1`: the luminescence is 2.5e+06 cps (inactive).
As for `O=C1NC(c2cccc([N+](=O)[O-])c2)=CCN1c1ccccc1O`, the luminescence is 3e+06 cps (inactive).
Consider `O=C(O)c1cc(=O)cc(C(=O)O)[nH]1`, for which the luminescence is 2.7e+06 cps (inactive).
Take `CC(C)(C)NCC(O)c1cc(O)cc(O)c1` (stereo unspecified): the luminescence was 2.3e+06 cps (inactive).
Turning to `COc1cc2nc(N3CCN(C(=O)OCc4ccccc4)C(C(=O)NC(C)(C)C)C3)nc(N)c2cc1OC` (stereo unspecified), the luminescence was 2.3e+06 cps (inactive).
The result for `COc1ccc(-c2ccc(N)[n+](CCCC(=O)O)n2)cc1` reads 2.3e+06 cps (inactive); that for `NC(=NCc1ccccc1)NC(=O)c1nc(Cl)c(N)nc1N`, 2.1e+06 cps (inactive).
As to `OC[C@H]1O[C@@H](n2cnc3c(Nc4ccccc4)ncnc32)C(O)[C@H]1O` (stereo partly specified), the luminescence was 2.3e+06 cps (inactive).
In the case of `CCCn1c(=O)c2[nH]c(-c3ccc(OCC(=O)Nc4ccc(C#N)cc4)cc3)nc2n(CCC)c1=O`, the luminescence is 2.3e+06 cps (inactive).
As to `Cc1cc(C)c(NC(=O)C[C@H](CC(=O)O)c2cccc3ccccc23)c(C(=O)N2CCC3(CCCC3)CC2)c1`, the luminescence is 2.4e+06 cps (inactive).
As to `CNC[C@H](O)c1cccc(O)c1`, the luminescence is 2.3e+06 cps (inactive).
Consider `CCC(NC(C)C)C(O)c1ccc(O)c(O)c1` (stereo unspecified), for which the luminescence was 2.2e+06 cps (inactive).
Next, `O=S(=O)(NCCNC/C=C/c1ccc(Br)cc1)c1cccc2cnccc12`: 2.4e+06 cps (inactive).
In the case of `CCNC(=O)[C@H]1O[C@@H](n2cnc3c(N)nc(NCCc4ccc(CCC(=O)O)cc4)nc32)C(O)[C@H]1O` (stereo partly specified), the luminescence is 2.4e+06 cps (inactive).
`CC(N)=NCCC[C@H](N)C(=O)O`: the luminescence was 2.6e+06 cps (inactive).
With `CC(=O)O[C@H]1CC2(C)[C@@H](C[C@@H](O)[C@H]3[C@@]4(C)CC[C@@H](O)[C@@H](C)[C@@H]4CC[C@@]32C)C1=C(CCC=C(C)C)C(=O)O` (stereo partly specified), the luminescence was 2.8e+06 cps (inactive).
Regarding `CCOC(=O)Nc1ccc(NCc2ccc(F)cc2)nc1N`, the luminescence is 2.9e+06 cps (inactive).
With `CCCCCCCCCCCCCCCCOCC(COCC(F)(F)F)OP(=O)(O)OCO` (stereo unspecified), the luminescence was 2.4e+06 cps (inactive).
Next, `CCCCCCCCCCCCCCCC(=O)NCC(COP(=O)([O-])OCC[N+](C)(C)C)OCC` (stereo unspecified): 1.9e+06 cps (active).
As for `CCCCCCCCCCCCCCCCCCOC[C@H](COP(=O)([O-])OCC[N+](C)(C)C)OC`, the luminescence was 2.6e+06 cps (inactive).
For `CCOC(=O)C12CC1/C(=N/O)c1ccccc1O2` (stereo unspecified), the luminescence is 2.4e+06 cps (inactive).
Consider `CCCCCCCC/C=C\CCCCCCCC(=O)NCCO`, for which the luminescence was 2.9e+06 cps (inactive).
For the molecule `CC1(NCC(O)COc2cccc3[nH]ccc23)CCC(C(C)(C)NC(=O)CBr)CC1` (stereo unspecified), the luminescence was 2.2e+06 cps (inactive).
With `CC1CNCCN1S(=O)(=O)c1cccc2cnccc12` (stereo unspecified), the luminescence is 3.1e+06 cps (inactive) and 2.6e+06 cps (inactive).
Consider `COc1ccc(NC(=O)/C=C/c2ccc(Cl)cc2)cc1`, for which the luminescence was 2.8e+06 cps (inactive).
In the case of `CC(C)OC(=O)C(C)(C)Oc1ccc(C(=O)c2ccc(Cl)cc2)cc1`, the luminescence was 2.9e+06 cps (inactive).
For `O=C(/C=C/c1ccc(O)c(O)c1)OCCc1ccccc1`, the luminescence is 3e+06 cps (inactive).
With `Cc1ccc(C(=O)O[C@H](C(=O)O)[C@H](OC(=O)c2ccc(C)cc2)C(=O)O)cc1` (tested in a mixture with another compound), the luminescence is 2.5e+06 cps (inactive).
Turning to `N#C/C(=C\c1c[nH]c2ccccc12)C(=O)c1ccc(O)c(O)c1`, the luminescence is 2.2e+06 cps (inactive).
Take `O=C(O)C1CN(CCCP(=O)(O)O)CCN1` (stereo unspecified): the luminescence is 2.6e+06 cps (inactive).
Regarding `C[C@]12CC[C@@H]3c4ccc(O)cc4CC[C@H]3[C@@H]1CC[C@@H]2O`, the luminescence is 2.9e+06 cps (inactive).
Next, `Nc1c(S(=O)(=O)O)cc(Nc2ccc(Nc3nc(Cl)nc(Nc4ccc(S(=O)(=O)O)cc4)n3)c(S(=O)(=O)O)c2)c2c1C(=O)c1ccccc1C2=O`: 1.6e+06 cps (active); `NCCCCCCNS(=O)(=O)c1cccc2c(Cl)cccc12`: 2.8e+06 cps (inactive).
`O=C(O)/C(=C/c1c(C(=O)O)[nH]c2cc(Cl)cc(Cl)c12)c1ccccc1`: the luminescence is 2.5e+06 cps (inactive).
Turning to `Cc1ccc(N(CC2=NCCN2)c2cccc(O)c2)cc1`, the luminescence is 2.5e+06 cps (inactive).
The result for `CN=c1nc(-c2ccccc2)n(-c2ccccc2)s1` reads 2.4e+06 cps (inactive); that for `O=C(Nc1ccccc1)c1cc([N+](=O)[O-])ccc1Cl`, 2.6e+06 cps (inactive); that for `O=C1C2C=CC=CC2=NC(=S)N1CCN1CCC(=C(c2ccc(F)cc2)c2ccc(F)cc2)CC1` (stereo unspecified), 2.9e+06 cps (inactive).
Consider `NC[C@@H]1O[C@H](C23CC4CC(CC(C4)C2)C3)Cc2c1ccc(O)c2O`, for which the luminescence was 3e+06 cps (inactive).
As to `CCCCCCCCCCCCCCCC(=O)NCCO`, the luminescence was 2.9e+06 cps (inactive).
As for `N[C@@H](Cc1c[nH]c2ccccc12)C(=O)O`, the luminescence was 2.2e+06 cps (inactive).
For the molecule `CCN(CC)C(C)C(=O)N1c2ccccc2Sc2ccccc21` (stereo unspecified), the luminescence was 2.4e+06 cps (inactive).
Next, `CC(C)NC[C@@H](O)c1ccc(O)c(O)c1`: 2.5e+06 cps (inactive); `CCCC(=O)NCCc1c2n(c3ccc(OC)cc13)CCCc1ccccc1-2`: 2.6e+06 cps (inactive); `C#CC(N)CCC(=O)O` (stereo unspecified): 2.7e+06 cps (inactive).
Take `CNCCNS(=O)(=O)c1cccc2cnccc12`: the luminescence is 2.6e+06 cps (inactive).
Turning to `CCCCN1CCC(COC(=O)c2cc(Cl)c(N)c3c2OCCO3)CC1`, the luminescence was 2.2e+06 cps (inactive).
As to `c1ccc(-c2ccccn2)nc1`, the luminescence is 2.6e+06 cps (inactive).
For the molecule `CCCCC1C(=O)N(c2ccccc2)N(c2ccccc2)C1=O`, the luminescence was 2.6e+06 cps (inactive).
Consider `Cc1c(C)c2c(c(C)c1O)CCC(C)(CN1CCN(c3cc(N4CCCC4)nc(N4CCCC4)n3)CC1)O2` (stereo unspecified), for which the luminescence is 2.6e+06 cps (inactive).
For `N#Cc1cc2nc(O)c(O)nc2cc1[N+](=O)[O-]`, the luminescence was 2.8e+06 cps (inactive).
Consider `O=c1n(CCCN2CCN(c3cccc(Cl)c3)CC2)nc2ccccn12`, for which the luminescence was 2.5e+06 cps (inactive).
Regarding `C=CCc1ccccc1OCC(O)CNC(C)C` (stereo unspecified), the luminescence was 2.8e+06 cps (inactive).
Take `CCCC1O[C@@H]2C[C@H]3[C@@H]4CCC5=CC(=O)C=C[C@]5(C)[C@H]4[C@@H](O)C[C@]3(C)[C@]2(C(=O)CO)O1` (stereo partly specified): the luminescence is 2.4e+06 cps (inactive).
For the molecule `C[C@H]1CC2C3CCC4=CC(=O)C=C[C@]4(C)[C@@]3(Cl)[C@@H](O)C[C@]2(C)[C@@]1(O)C(=O)CO` (stereo partly specified), the luminescence was 2.6e+06 cps (inactive).
In the case of `COc1cc2c(cc1OC)-c1cc(=Nc3c(C)cc(C)cc3C)n(C)c(=O)n1CC2`, the luminescence is 2.5e+06 cps (inactive).
`CCCCCCC/C=C\CCCCCCCCC(=O)O`: the luminescence was 1.7e+06 cps (active).
Next, `CC#C[C@]1(O)CC[C@H]2[C@@H]3CCC4=CC(=O)CCC4=C3[C@@H](c3ccc(N(C)C)cc3)C[C@@]21C`: 2e+06 cps (inactive); `CN/C(=C\[N+](=O)[O-])NCCSCc1ccc(CN(C)C)o1`: 2.6e+06 cps (inactive); `Nc1nc(Cl)nc2c1ncn2[C@@H]1O[C@H](CO)[C@H](O)C1O` (stereo partly specified): 2.7e+06 cps (inactive).
Turning to `C=C[C@H]1CN2CCC1C[C@H]2[C@H](O)c1ccnc2ccc(OC)cc12` (stereo partly specified), the luminescence was 2.4e+06 cps (inactive).
With `NC(CO)C(=O)NNCc1ccc(O)c(O)c1O` (stereo unspecified), the luminescence is 2.2e+06 cps (inactive).
For `C=Cc1c(C)c2cc3[nH]c(cc4nc(cc5nc(cc1[nH]2)C(C)=C5CCC(=O)O)C(CCC(=O)O)=C4C)c(C)c3C=C`, the luminescence was 2e+06 cps (inactive).
Regarding `COc1ccccc1N1CCN(CCN2C(=O)CC3(CCCC3)CC2=O)CC1`, the luminescence is 3.1e+06 cps (inactive).
For the molecule `Nc1ncnc2c1nc(Sc1ccc(Cl)cc1)n2C1OC2COP(=O)(O)O[C@@H]2[C@@H]1O` (stereo partly specified), the luminescence is 2.7e+06 cps (inactive).
With `C[C@]12C=CC(=O)C=C1CC[C@@H]1C2=CC[C@]2(C)[C@@H](C(=O)CN3CCN(c4cc(N5CCCC5)nc(N5CCCC5)n4)CC3)CC[C@@H]12`, the luminescence was 2.4e+06 cps (inactive).
`COC(=O)C(N)Cc1ccc(Cl)cc1` (stereo unspecified): the luminescence is 2.2e+06 cps (inactive).
For `O=Nc1c(-c2c(O)[nH]c3ccccc23)[nH]c2ccccc12`, the luminescence is 2.9e+06 cps (inactive).
Regarding `CN=C(NC#N)Nc1ccc(C2=NNC(=O)CC2C)cc1` (stereo unspecified), the luminescence was 2.6e+06 cps (inactive).
In the case of `CCc1cccc(N(C)C(N)=Nc2cccc3ccccc23)c1`, the luminescence was 2.4e+06 cps (inactive).
In the case of `C[N+](C)(C)CCOC(N)=O`, the luminescence is 2.6e+06 cps (inactive).
In the case of `N.N.O=C(O)C1(C(=O)O)CCC1.[Pt+2]`, the luminescence was 2.5e+06 cps (inactive).
As for `CN1C2CCC1CC(OC(=O)c1c[nH]c3ccccc13)C2` (stereo unspecified), the luminescence is 2.3e+06 cps (inactive).
For the molecule `NC(=O)c1ccccc1`, the luminescence was 2.5e+06 cps (inactive).
In the case of `CN1[C@@H](CC(=O)c2ccccc2)CCC[C@H]1C[C@H](O)c1ccccc1`, the luminescence is 2.6e+06 cps (inactive).
Consider `Cc1cn([C@H]2C=C[C@@H](CO)O2)c(=O)[nH]c1=O`, for which the luminescence is 2.9e+06 cps (inactive).
Consider `CN1Cc2c(N)cccc2C(c2ccccc2)C1` (stereo unspecified), for which the luminescence was 2.2e+06 cps (inactive).
As to `NC(=O)CC[C@H](N)C(=O)O`, the luminescence was 2.9e+06 cps (inactive).
